Source: the supplement of paper PMC10849652
Targets with a hit are over-represented here; the source holds about 7,900 in all. About 0.6% of all pairs of compound and target were hits.

Experiments:
Assay in all cases: log2 fold change, soluble protein after heating vs DMSO (PISA); higher = thermal stabilisation; K562 cells, 10 uM, 30 min; active = over 0.2 and 3.5 SD of the protein, either way, in both replicates (recomputed)
saracatinib = compound: CN1CCN(CCOc2cc(OC3CCOCC3)c3c(Nc4c(Cl)ccc5c4OCO5)ncnc3c2)CC1 [saracatinib]
Outline: (§1)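 K562 cells at 2×10^6 cells/mL were exposed to 10 μM compound for 30 min, then aliquots were heated for 3 min across 48°C-58°C, pooled, and extracted in PBS containing 0.5% NP-40 at 4°C. The supernatant after 21,000xg for 90 min was taken as soluble protein and measured by TMTpro 16plex LC-MS/MS with channel sums equalised. Thermal stability is reported relative to control samples, with values from duplicates. Fold changes are given on a log2 scale.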

sotrastaurin = compound: CN1CCN(c2nc(C3=C(c4c[nH]c5ccccc45)C(=O)NC3=O)c3ccccc3n2)CC1 [sotrastaurin]
Outline: as §1

alvocidib = compound: CN1CC[C@H](c2c(O)cc(O)c3c(=O)cc(-c4ccccc4Cl)oc23)[C@H](O)C1 [alvocidib]
Outline: as §1

Tubastatin A = compound: CN1CCc2c(c3ccccc3n2Cc2ccc(C(=O)NO)cc2)C1 [Tubastatin A]
Outline: as §1

[1] = compound: CNC(=O)C1=CC=CC=C1NC2=NC(=NC=C2Cl)NC3=C(C=C(C=C3)N4CCOCC4)OC
Outline: as §1

defactinib = compound: CNC(=O)c1ccc(Nc2ncc(C(F)(F)F)c(NCc3nccnc3N(C)S(C)(=O)=O)n2)cc1 [defactinib]
Outline: as §1

rucaparib = compound: CNCc1ccc(-c2[nH]c3cc(F)cc4c3c2CCNC4=O)cc1 [rucaparib]
Outline: as §1

[2] = compound: CNc1nc(-c2ccc3c(N)n[nH]c3c2)cc(N2C[C@@H](C(=O)NC3CCCCC3)CC[C@H]2C)n1
Outline: as §1

encorafenib = compound: COC(=O)N[C@@H](C)CNc1nccc(-c2cn(C(C)C)nc2-c2cc(Cl)cc(NS(C)(=O)=O)c2F)n1 [encorafenib]
Outline: as §1

[3] = compound: COC(=O)[C@H](CCSC)NC(=O)C1=C(C=C(C=C1)NC[C@H](CS)N)C2=CC=CC=C2
Outline: as §1

[4] = compound: COC1=CC=C(C=C1)CN2C=CC3=C2C=C(C=C3)C(=O)NO
Outline: as §1

filanesib = compound: CON(C)C(=O)N1N=C(c2cc(F)ccc2F)S[C@@]1(CCCN)c1ccccc1 [filanesib]
Outline: as §1

zotarolimus = compound: CO[C@H]1C[C@@H]2CC[C@@H](C)[C@@](O)(O2)C(=O)C(=O)N2CCCC[C@H]2C(=O)O[C@H]([C@H](C)C[C@@H]2CC[C@H](n3cnnn3)[C@H](OC)C2)CC(=O)[C@H](C)/C=C(\C)[C@@H](O)[C@@H](OC)C(=O)[C@H](C)C[C@H](C)/C=C/C=C/C=C/1C [zotarolimus]
Outline: as §1

idasanutlin = compound: COc1cc(C(=O)O)ccc1NC(=O)[C@@H]1N[C@@H](CC(C)(C)C)[C@](C#N)(c2ccc(Cl)cc2F)[C@H]1c1cccc(Cl)c1F [idasanutlin]
Outline: as §1

alisertib = compound: COc1cc(Nc2ncc3c(n2)-c2ccc(Cl)cc2C(c2c(F)cccc2OC)=NC3)ccc1C(=O)O [alisertib]
Outline: as §1

[5] = compound: COc1cc2nc(-c3cc(F)ccc3O)nc(N[C@@H]3CNC[C@H]3C(C)(C)O)c2cc1OC
Outline: as §1

gefitinib = compound: COc1cc2ncnc(Nc3ccc(F)c(Cl)c3)c2cc1OCCCN1CCOCC1 [gefitinib]
Outline: as §1

[6] = compound: COc1cccc2cc(-c3nc([C@H]4CC[C@H](C(=O)O)CC4)n4ncnc(N)c34)[nH]c12
Outline: as §1

lapatinib = compound: CS(=O)(=O)CCNCc1ccc(-c2ccc3ncnc(Nc4ccc(OCc5cccc(F)c5)c(Cl)c4)c3c2)o1 [lapatinib]
Outline: as §1

pictilisib = compound: CS(=O)(=O)N1CCN(Cc2cc3nc(-c4cccc5[nH]ncc45)nc(N4CCOCC4)c3s2)CC1 [pictilisib]
Outline: as §1

Measured: log2 fold change

MICU1 isoform 3 (UniProt Q9BPX6)
UniProt Q9BPX6, sequence (Q9BPX6 whole entry, looked up): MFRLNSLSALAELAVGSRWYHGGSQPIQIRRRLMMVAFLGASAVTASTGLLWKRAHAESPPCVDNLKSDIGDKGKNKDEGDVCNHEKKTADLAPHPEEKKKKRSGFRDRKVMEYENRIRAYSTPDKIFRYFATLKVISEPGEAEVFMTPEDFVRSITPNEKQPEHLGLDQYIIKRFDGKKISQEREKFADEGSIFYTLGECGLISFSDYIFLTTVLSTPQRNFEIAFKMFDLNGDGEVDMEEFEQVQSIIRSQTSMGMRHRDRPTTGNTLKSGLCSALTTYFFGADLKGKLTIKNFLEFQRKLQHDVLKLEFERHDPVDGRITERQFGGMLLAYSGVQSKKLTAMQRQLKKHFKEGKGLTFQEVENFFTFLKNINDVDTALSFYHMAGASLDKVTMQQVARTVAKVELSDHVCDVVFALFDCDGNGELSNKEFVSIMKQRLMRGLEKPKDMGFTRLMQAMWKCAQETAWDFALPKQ
active: [5] -0.278
inactive: saracatinib -0.073 | sotrastaurin 0 | alvocidib 0.005 | Tubastatin A -0.007 | [1] -0.054 | defactinib 0.172 | rucaparib 0.134 | [2] -0.012 | encorafenib 0.121 | [3] -0.05 | [4] -0.047 | filanesib -0.031 | zotarolimus -0.034 | idasanutlin 0.05 | alisertib -0.011 | gefitinib 0.02 | [6] -0.056 | lapatinib 0.019 | pictilisib -0.038

MAP2K3 isoform 3 (UniProt P46734)
UniProt P46734, sequence (P46734 whole entry, looked up): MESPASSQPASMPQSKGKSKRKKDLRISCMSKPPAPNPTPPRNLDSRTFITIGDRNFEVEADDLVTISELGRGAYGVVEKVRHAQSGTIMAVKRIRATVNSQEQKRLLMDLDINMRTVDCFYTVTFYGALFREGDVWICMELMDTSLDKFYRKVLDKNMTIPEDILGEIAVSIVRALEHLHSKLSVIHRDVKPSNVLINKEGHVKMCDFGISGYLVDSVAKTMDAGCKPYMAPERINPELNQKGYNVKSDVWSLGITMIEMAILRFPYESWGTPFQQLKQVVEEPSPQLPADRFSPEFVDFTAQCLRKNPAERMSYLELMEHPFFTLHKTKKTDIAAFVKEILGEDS
inactive: saracatinib 0.024 | sotrastaurin 0.017 | alvocidib -0.029 | Tubastatin A -0.045 | [1] -0.025 | defactinib -0.063 | rucaparib 0.058 | [2] -0.061 | encorafenib -0.02 | [3] 0.003 | [4] 0.076 | filanesib 0.01 | zotarolimus -0.018 | idasanutlin -0.019 | alisertib 0.152 | [5] 0.166 | gefitinib -0.086 | [6] -0.022 | lapatinib -0.079 | pictilisib 0.07

LUC7L (UniProt Q9NQ29)
UniProt Q9NQ29, sequence (Q9NQ29 whole entry, looked up): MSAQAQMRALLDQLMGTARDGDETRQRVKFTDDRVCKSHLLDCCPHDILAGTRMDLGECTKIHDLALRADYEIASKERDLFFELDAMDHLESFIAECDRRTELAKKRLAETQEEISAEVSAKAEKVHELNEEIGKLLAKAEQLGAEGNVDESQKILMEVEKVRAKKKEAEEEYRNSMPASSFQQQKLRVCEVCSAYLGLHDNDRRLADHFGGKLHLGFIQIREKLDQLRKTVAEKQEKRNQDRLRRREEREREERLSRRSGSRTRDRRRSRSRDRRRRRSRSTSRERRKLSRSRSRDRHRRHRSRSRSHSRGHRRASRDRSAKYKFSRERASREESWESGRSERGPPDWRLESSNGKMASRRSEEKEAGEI
inactive: saracatinib -0.005 | sotrastaurin 0.056 | alvocidib 0.062 | Tubastatin A 0.006 | [1] -0.119 | defactinib 0.022 | rucaparib 0.076 | [2] -0.049 | encorafenib 0.039 | [3] 0.022 | [4] -0.094 | filanesib 0.178 | zotarolimus -0.013 | idasanutlin 0.052 | alisertib -0.07 | [5] 0.024 | gefitinib -0.104 | [6] 0.017 | lapatinib 0.007 | pictilisib 0.092

IWS1 (UniProt Q96ST2)
inactive: saracatinib -0.042 | sotrastaurin 0.021 | Tubastatin A 0.04 | [1] -0.054 | defactinib 0.035 | rucaparib 0.032 | [2] -0.034 | encorafenib -0.1 | [3] -0.127 | [4] 0.007 | filanesib -0.013 | zotarolimus -0.006 | idasanutlin -0.105 | alisertib -0.068 | [5] 0.124 | gefitinib -0.055 | [6] 0.055 | lapatinib -0.077 | pictilisib -0.011
active: alvocidib 0.336

MCUR1 (UniProt Q96AQ8)
UniProt Q96AQ8, sequence (Q96AQ8 whole entry, looked up): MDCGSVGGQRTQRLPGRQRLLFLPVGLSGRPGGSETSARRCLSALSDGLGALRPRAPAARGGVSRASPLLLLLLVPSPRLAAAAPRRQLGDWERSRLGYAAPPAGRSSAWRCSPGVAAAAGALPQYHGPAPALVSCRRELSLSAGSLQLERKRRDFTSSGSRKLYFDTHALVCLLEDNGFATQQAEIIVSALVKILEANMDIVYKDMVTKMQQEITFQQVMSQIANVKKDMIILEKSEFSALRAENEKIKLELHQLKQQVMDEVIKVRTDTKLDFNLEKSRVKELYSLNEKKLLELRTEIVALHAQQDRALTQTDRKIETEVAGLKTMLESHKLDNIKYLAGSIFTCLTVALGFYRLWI
inactive: saracatinib -0.002 | sotrastaurin 0.053 | alvocidib -0.035 | Tubastatin A 0.014 | [1] 0.014 | defactinib -0.047 | rucaparib -0.038 | [2] 0.014 | encorafenib -0.009 | [3] -0.028 | [4] -0.042 | filanesib 0.019 | zotarolimus -0.002 | idasanutlin -0.13 | alisertib 0.009 | [5] 0.181 | gefitinib 0.009 | [6] 0.052 | lapatinib -0.009 | pictilisib 0.087

KPNA4 (UniProt O00629)
UniProt O00629, sequence (O00629 whole entry, looked up): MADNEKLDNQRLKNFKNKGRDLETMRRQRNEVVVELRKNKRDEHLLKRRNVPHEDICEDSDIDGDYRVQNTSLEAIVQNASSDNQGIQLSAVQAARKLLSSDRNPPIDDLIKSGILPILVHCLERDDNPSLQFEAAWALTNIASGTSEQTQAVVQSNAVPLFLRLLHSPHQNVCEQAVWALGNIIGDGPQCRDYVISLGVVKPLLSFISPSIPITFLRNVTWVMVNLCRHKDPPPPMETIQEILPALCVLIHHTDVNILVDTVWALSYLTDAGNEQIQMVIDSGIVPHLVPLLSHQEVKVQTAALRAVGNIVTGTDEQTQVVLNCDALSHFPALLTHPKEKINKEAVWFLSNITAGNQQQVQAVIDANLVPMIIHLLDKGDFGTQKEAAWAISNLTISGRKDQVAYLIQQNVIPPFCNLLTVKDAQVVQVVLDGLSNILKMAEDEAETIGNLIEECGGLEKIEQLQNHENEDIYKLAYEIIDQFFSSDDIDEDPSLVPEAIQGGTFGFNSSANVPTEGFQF
inactive: saracatinib 0.013 | sotrastaurin 0.032 | alvocidib -0.085 | Tubastatin A -0.017 | [1] -0.052 | defactinib -0.095 | rucaparib -0.117 | [2] 0 | encorafenib 0.016 | [3] 0.015 | [4] 0.017 | filanesib -0.028 | zotarolimus 0.015 | idasanutlin -0.068 | alisertib -0.026 | [5] -0.091 | gefitinib 0.041 | [6] 0.044 | lapatinib -0.017 | pictilisib -0.025

MIA2 (UniProt Q96PC5)
UniProt Q96PC5, sequence (Q96PC5 whole entry, looked up): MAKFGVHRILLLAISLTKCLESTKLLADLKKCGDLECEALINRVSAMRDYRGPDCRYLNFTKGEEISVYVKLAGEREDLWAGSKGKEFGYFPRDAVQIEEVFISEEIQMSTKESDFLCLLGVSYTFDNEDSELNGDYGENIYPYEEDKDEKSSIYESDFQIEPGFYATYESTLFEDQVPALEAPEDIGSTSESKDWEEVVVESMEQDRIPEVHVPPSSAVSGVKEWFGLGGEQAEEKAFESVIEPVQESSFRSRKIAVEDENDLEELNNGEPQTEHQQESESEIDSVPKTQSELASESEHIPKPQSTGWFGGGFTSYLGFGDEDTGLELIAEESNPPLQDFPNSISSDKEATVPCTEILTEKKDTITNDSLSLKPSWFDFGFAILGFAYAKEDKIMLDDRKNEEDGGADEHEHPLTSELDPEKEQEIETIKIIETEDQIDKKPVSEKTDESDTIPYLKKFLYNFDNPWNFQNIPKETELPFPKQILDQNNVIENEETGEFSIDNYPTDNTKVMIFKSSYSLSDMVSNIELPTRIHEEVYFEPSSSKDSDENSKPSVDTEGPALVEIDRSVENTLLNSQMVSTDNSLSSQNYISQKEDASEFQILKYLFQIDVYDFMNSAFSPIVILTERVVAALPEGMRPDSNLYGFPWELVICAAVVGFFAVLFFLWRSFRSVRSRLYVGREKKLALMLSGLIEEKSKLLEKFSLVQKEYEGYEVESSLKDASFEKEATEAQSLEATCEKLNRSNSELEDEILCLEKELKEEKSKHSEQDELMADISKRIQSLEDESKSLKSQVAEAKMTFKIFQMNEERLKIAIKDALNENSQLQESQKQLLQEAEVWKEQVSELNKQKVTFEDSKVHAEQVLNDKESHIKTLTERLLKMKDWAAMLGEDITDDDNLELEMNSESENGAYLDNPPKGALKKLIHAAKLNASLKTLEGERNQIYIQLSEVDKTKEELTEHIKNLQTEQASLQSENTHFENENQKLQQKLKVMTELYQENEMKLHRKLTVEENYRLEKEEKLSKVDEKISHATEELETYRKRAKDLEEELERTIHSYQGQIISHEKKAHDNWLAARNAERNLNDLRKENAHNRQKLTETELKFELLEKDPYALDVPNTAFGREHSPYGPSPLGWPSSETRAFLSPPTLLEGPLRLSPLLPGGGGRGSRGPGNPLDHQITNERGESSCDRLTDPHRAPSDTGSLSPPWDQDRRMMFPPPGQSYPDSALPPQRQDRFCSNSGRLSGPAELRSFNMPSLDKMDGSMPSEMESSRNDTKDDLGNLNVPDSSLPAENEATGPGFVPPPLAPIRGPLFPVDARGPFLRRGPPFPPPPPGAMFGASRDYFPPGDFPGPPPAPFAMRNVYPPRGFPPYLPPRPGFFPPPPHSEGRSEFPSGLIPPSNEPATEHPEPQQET
inactive: saracatinib 0.003 | sotrastaurin -0.106 | alvocidib -0.052 | Tubastatin A -0.013 | [1] 0.021 | defactinib -0.085 | rucaparib 0.074 | [2] -0.001 | encorafenib 0.07 | [3] 0.037 | [4] -0.017 | filanesib 0.121 | zotarolimus 0.037 | idasanutlin -0.017 | alisertib 0.069 | [5] 0.027 | gefitinib 0.034 | [6] -0.109 | lapatinib 0.029 | pictilisib -0.019

LSS (UniProt P48449)
UniProt P48449, sequence (P48449 whole entry, looked up): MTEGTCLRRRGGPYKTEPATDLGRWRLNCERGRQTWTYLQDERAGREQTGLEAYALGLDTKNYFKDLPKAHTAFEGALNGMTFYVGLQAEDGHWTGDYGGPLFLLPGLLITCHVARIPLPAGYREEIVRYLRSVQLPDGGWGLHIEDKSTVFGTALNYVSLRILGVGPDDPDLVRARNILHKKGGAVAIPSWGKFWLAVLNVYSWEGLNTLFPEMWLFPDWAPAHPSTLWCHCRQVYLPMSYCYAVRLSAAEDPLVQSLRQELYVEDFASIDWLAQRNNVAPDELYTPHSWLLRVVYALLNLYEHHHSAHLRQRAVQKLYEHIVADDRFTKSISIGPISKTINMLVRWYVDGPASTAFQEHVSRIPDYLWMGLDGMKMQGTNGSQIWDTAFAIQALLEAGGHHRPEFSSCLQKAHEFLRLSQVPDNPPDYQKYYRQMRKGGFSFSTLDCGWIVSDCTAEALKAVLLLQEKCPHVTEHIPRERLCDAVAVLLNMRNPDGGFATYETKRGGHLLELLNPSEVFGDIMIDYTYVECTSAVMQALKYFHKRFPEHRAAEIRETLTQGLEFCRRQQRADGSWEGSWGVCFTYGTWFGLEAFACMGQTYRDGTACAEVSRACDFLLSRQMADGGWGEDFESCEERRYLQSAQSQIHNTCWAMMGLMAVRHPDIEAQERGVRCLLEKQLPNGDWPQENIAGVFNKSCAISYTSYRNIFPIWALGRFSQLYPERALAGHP
active: rucaparib 0.595
inactive: saracatinib 0.172 | sotrastaurin 0.016 | alvocidib -0.066 | Tubastatin A 0.103 | [1] -0.091 | defactinib -0.015 | [2] -0.001 | encorafenib 0.118 | [3] 0.074 | [4] 0.205 | filanesib 0.026 | zotarolimus -0.027 | idasanutlin -0.116 | alisertib 0.121 | [5] 0.16 | gefitinib 0.126 | [6] -0.014 | lapatinib 0.02 | pictilisib 0.07
